# Assay results: PubChem BioAssay (NCI)
# About 83,000 compounds went through this panel and 20% of them were active in at least one assay; those are over-represented in the sample as a whole.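 In brief: 96-well plates, 48 h treatment, single concentration, percent growth endpoint.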 Active and inactive are the calls of the source. The calls were made as follows: active = growth percent below 10; inactive = the rest.
# Tested on: MDA-MB-468 breast
# Assay: NCI-60 one-dose screen, 48 h (100 = growth as untreated, 0 = no growth, -100 = all killed)
# Conditions: 10 µM unless noted
row,Structure (SMILES),growth
1,COC(=O)/C(CCC=C(C)C)=C1\[C@@H](OC(C)=O)C[C@@]2(C)[C@H]1C[C@@H](O)[C@H]1[C@@]3(C)CC[C@H](NCc4ccccc4)[C@@H](C)[C@@H]3CC[C@@]12C,76.8% (inactive)
2,N#Cc1c(-c2ccc(Cl)cc2)nc(SCc2ccccc2)nc1N1CCNCC1,10.3% (inactive)
3,O=C(O)c1cc2ccccc2s1,112% (inactive)
4,Cc1c(C)c(C)c([N+](=O)[O-])c([N+](=O)[O-])c1C,82.1% (inactive)
